Assay results from PubChem BioAssay AID1159580 (chemical genetic matrix, 2015).
Where “and” joins values, the source holds several entries; their conditions need not be identical. Identical values can stand only once. Out of some 5,500 compounds screened, about 2,000 (36%) were called active. About 18% were inconclusive and are not listed. No stated cut-off is given here; in the data, active means normalized growth mostly below about 0.91 (no sharp cut-off); inconclusive means no clear call, values can overlap the other calls; inactive means mostly above about 0.92. The list shows a part of the results.

Assay: chemical genetic growth profiling, strain panel (AID 1159580);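 further: tested at 20 µM; growth read once vehicle control cultures reached saturation at 30 °C; 1 = growth at the plate median or of vehicle wells; lower values mean less growth of the strain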
Details: S. cerevisiae deletion strains, growth OD

Measured: normalized growth

CC(=O)O[C@H]1CC[C@@]2(C)C(=CCC3C2CC[C@@]2(C)C3CC[C@@H]2C(C)CCCC(C)C)C1 (stereo partly drawn)
inactive: locus YAL021C, strain ccr4, active compounds read low 1 | locus YAL026C, strain drs2, active compounds read low 1 | locus YAL030W, strain snc1, active compounds read low 0.985 | locus YBL061C, strain skt5, active compounds read low 0.994 | locus YBR009C, strain hhf1, active compounds read low 0.994 | locus YBR021W, strain FUR4, active compounds read low 0.996 | locus YBR023C, strain chs3, active compounds read low 0.998 | locus YBR171W, strain sec66, active compounds read low 0.976 | locus YBR229C, strain ROT2, active compounds read low 1.01 | locus YBR231C, strain swc5, active compounds read low 0.988 | locus YBR279W, strain paf1, active compounds read low 0.997 | locus YCL011C, strain gbp2, active compounds read low 0.992 | locus YCL016C, strain dcc1, active compounds read low 1.01 | locus YCL029C, strain bik1, active compounds read low 1.02 | locus YCL061C, strain MRC1, active compounds read low 0.988 | locus YCL069W, strain vba3, active compounds read low 0.998 | locus YCR088W, strain abp1, active compounds read low 0.988 | locus YDL005C, strain med2, active compounds read low 0.981 | locus YDL035C, strain GPR1, active compounds read low 1.03 | locus YDL040C, strain nat1, active compounds read low 0.975 | locus YDL074C, strain BRE1, active compounds read low 1.04 | locus YDL101C, strain DUN1, active compounds read low 1.01 | locus YDL134C, strain PPH21, active compounds read low 1.02 | locus YDL185W, strain tfp1, active compounds read low 1.03 | locus YDL192W, strain arf1, active compounds read low 1.05 | locus YDR001C, strain nth1, active compounds read low 0.993 | locus YDR069C, strain doa4, active compounds read low 0.987 | locus YDR101C, strain arx1, active compounds read low 1.02 | locus YDR137W, strain rgp1, active compounds read low 1.01 | locus YDR159W, strain sac3, active compounds read low 0.993 | locus YDR162C, strain NBP2, active compounds read low 1.02 | locus YDR195W, strain ref2 0.943 | locus YDR297W, strain sur2, active compounds read low 0.99 | locus YDR318W, strain mcm21, active compounds read low 1.03 | locus YDR334W, strain swr1, active compounds read low 0.988 | locus YDR335W, strain msn5, active compounds read low 1 | locus YDR388W, active compounds read low 1.03 | locus YDR392W, strain spt3, active compounds read low 0.958 | locus YDR502C, strain sam2, active compounds read low 1.02 | locus YEL003W, strain gim4, active compounds read low 0.988 | locus YEL037C, strain rad23, active compounds read low 0.996 | locus YEL061C, strain CIN8 (second series), active compounds read low 0.992 | locus YEL061C, strain CIN8, active compounds read low 1.01 | locus YER015W, strain faa2, active compounds read low 0.995 | locus YER016W, strain bim1, active compounds read low 0.994 | locus YER110C, active compounds read low 1.03 | locus YER111C, strain swi4, active compounds read low 0.979 | locus YER155C, strain BEM2 (second series), active compounds read low 0.97 | locus YER155C, strain BEM2, active compounds read low 0.992 | locus YER167W, strain BCK2, active compounds read low 1.02 | locus YFR010W, strain ubp6, active compounds read low 0.986 | locus YGL078C, strain dbp3, active compounds read low 1.02 | locus YGL086W, strain mad1, active compounds read low 1.01 | locus YGL167C, strain pmr1, active compounds read low 0.989 | locus YGL173C, strain kem1, active compounds read low 0.99 | locus YGL227W, strain vid30, active compounds read low 0.978 | locus YGL240W, strain doc1, active compounds read low 0.969 | locus YGL248W, strain PDE1, active compounds read low 1.02 | locus YGL253W, strain hxk2, active compounds read low 0.995 | locus YGR078C, strain PAC10, active compounds read low 1.03 | locus YGR135W, strain pre9, active compounds read low 1.02 | locus YGR252W, strain gcn5, active compounds read low 1.03 | locus YHR013C, strain ard1, active compounds read low 0.997 | locus YHR027C, strain rpn1, active compounds read low 0.997 | locus YHR030C, strain SLT2, active compounds read low 1.01 and 0.967 | locus YHR079C, strain IRE1 (second series), active compounds read low 1.02 | locus YHR079C, strain IRE1, active compounds read low 0.974 | locus YHR094C, strain hxt1, active compounds read low 1.01 | locus YHR129C, strain ARP1, active compounds read low 1.02 | locus YHR142W, strain chs7, active compounds read low 1.01 | locus YHR200W, strain rpn10, active compounds read low 1.03 | locus YIL066C, strain RNR3, active compounds read low 1.04 | locus YIL073C, strain SPO22, active compounds read low 1.1 | locus YIL125W, strain kgd1, active compounds read low 1.01 | locus YIR030C, strain dcg1, active compounds read low 1.02 | locus YJL092W, strain hpr5, active compounds read low 0.998 | locus YJL095W, strain BCK1 (second series), active compounds read low 1.01 | locus YJL095W, strain BCK1, active compounds read low 1.03 and 0.973 | locus YJL115W, strain asf1, active compounds read low 1 | locus YJL129C, strain trk1, active compounds read low 0.998 | locus YJL134W, strain LCB3, active compounds read low 1.01 | locus YJL154C, strain vps35, active compounds read low 1 | locus YJL164C, strain tpk1, active compounds read low 1.01 | locus YJL166W, strain qcr8, active compounds read low 0.993 | locus YJL168C, strain set2, active compounds read low 1.02 | locus YJL187C, strain SWE1 (second series), active compounds read low 1.02 | locus YJL187C, strain SWE1, active compounds read low 0.997 | locus YJR043C, strain POL32, active compounds read low 1.03
